One may read the inhibition as the relative decrease from the control value, in per cent.

A short description of assay [1]: inhibitors of TNFa-induced NFkB p65 translocation, primary screen, imaging, HUVEC, MLSMR starter and 10KST1 sets (AID 438;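 active = inhibition above 20% together with a positive visual image hit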;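 also: compound added about 3h40 before a 20 min TNFalpha stimulation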;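 as to inhibition: signal is the nuclear over cytoplasmic p65 intensity ratio per well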). Conditions: HUVEC TNFa-induced p65 nuclear translocation; cell count: measured here: nuclei count (cytotoxicity indicator), at 2.08 µM; inhibition: at 2 µM, stronger effect = higher value, 0% TNFa-plus-vehicle, 100% no-TNFa wells.
Assay [2] in a line: reduction of polyQ htt aggregates in cells – imaging, exon1htt(103Q)mCFP cells, high-content imaging, primary screen (AID 483;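 active = visual image review flags a hit and inhibition of aggregation exceeds 20%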;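 also: compound exposure lasted 3 days before fixation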;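 as to nuclei count: percent of the per-plate median nuclei count of sample wells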). Conditions: exon1htt(103Q)mCFP cell line, aggregate imaging, at 2 µM; inhibition of aggregation: stronger effect = higher value; nuclei count: measured here: cell count, toxicity.
Assay [3] is described as follows: endothelial E-selectin expression blockers – imaging, HUVEC, immunofluorescence, MLSMR starter and 10KST1 sets, primary screen (AID 487;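 active = visually confirmed hit in the image check and inhibition above 20%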;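 as to inhibition: signal is fraction of cell area covered by stained E-selectin grains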;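 as to nuclei count: 100% = median nuclei count of all wells on the same plate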). The note with it: HUVEC TNFalpha-induced E-selectin immunofluorescence imaging, at 2 µM; inhibition: stronger effect = higher value; nuclei count: measured here: cell number, toxicity.
The nature of assay [4]: Primary imaging screen for DUSP6 inhibitors that restore phospho-Erk in transfected HeLa cells, chemical complementation (AID 609;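 active = compounds giving at least 50% inhibition in the cell-based MKP-3 phosphatase rescue imaging test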;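 as to inhibition: phospho-Erk level distribution per well compared with pooled transfected vehicle control wells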). Conditions: HeLa MKP-3 transfected, phospho-Erk imaging KS statistic, at 10 µM, cells stimulated with TPA for 15 min.
The target in assay [5] is Dual specificity protein phosphatase 6 (Homo sapiens) (UniProt Q16828). The assay is described as above. The note with it: HeLa MKP-3 transfected, phospho-Erk imaging KS statistic; at 10 µM; stronger effect = higher value; cells stimulated with TPA for 15 min.
In assay [6] the target is Voltage-gated potassium channel subunit beta-2 (Rattus norvegicus) (UniProt P62483). Description: inhibitors of rat Kvbeta2 reductase activity – biochemical, NADPH fluorescence, primary screen (AID 622;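 active = fluorescence slope higher than the sample average by over 3 SD, cut at about -0.22 in these data, passing the limit was not always enough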;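 also: slope of raw intensity against log time taken from 70 to 1610 s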). Conditions: recombinant KvBeta, 4-cyanobenzaldehyde reduction, at 10 µM, stronger effect = higher value.
Assay [7] has the same target. Nature of the assay: enhancers of rat Kvbeta2 NADPH turnover – biochemical, NADPH fluorescence, primary screen (AID 623;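 active = NADPH fluorescence slope more negative than the mean of all samples by about 3 SD, 99.7% confidence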;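 also: fluorescence intensity change per second fitted from 20 to 320 s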). Conditions: Recombinant KvBeta, NADPH fluorescence decrease slope, 10 min; at 10 µM; stronger effect = lower value.
Assay [8] has as its target Alpha-2C adrenergic receptor (Homo sapiens) (UniProt P18825). Nature of the assay: compounds altering alpha2C-coupled GIRK flux – cell-based, HEK293 alpha2C/GIRK1/2, thallium flux, primary screen (AID 624).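 Also: slope of fluorescence ratio to pre-addition baseline per second over 15 to 24 s.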 Conditions: thallium flux BTC fluorescence, at 10 µM, actives lie on both sides.
Assay [9] is described as follows: inhibitors of larval lipid processing in zebrafish, primary screen, whole organism, PED6 fluorescence, gall bladder and intestine (AID 686;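 active = a full or partial loss of lipid-probe fluorescence in the fish gall bladder, intestine or both, judged by eye; inactive = no fluorescence loss, or compound toxic to the fish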;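 also: larvae 5 to 7 days old with five fish per well; signal comes from phospholipase A2 cleavage of quenched PED6 carried via bile; overnight exposure to compound and PED6 before scoring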). Conditions: Zebrafish larvae PED6 lipid processing, fluorescence scoring; screened at 20 µM (by protocol).
Assay [10] is described as follows: loss of swimming-algae plug formation – whole organism, Chlamydomonas reinhardtii, WT vs cilia-less mutant, absorbance, 96-well, primary screen (AID 463189;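 active = inhibition at or above 50% relative to wild type and mutant plate controls; inactive = inhibition below 50%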;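 also: 0% = wild type cc124 cells in DMSO and 100% = ciliumless bld1 mutant cells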). The note with it: Chlamydomonas reinhardtii gravitaxis, OD600 absorbance, 2 days; at 10 µM; stronger effect = higher value.
A short description of assay [11]: blockers of RIG-like receptor reporter activation – cell-based, Sendai virus stimulus, luciferase, 10K MLSCN set, TLR/RLR signaling modifier project, primary screen (AID 602276;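 active = inhibition at or above 50% at 10 µM; inactive = inhibition below 50%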;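 also: firefly luciferase from ISG56 promoter only with Renilla not read in this screen; 0% = Sendai virus plus DMSO and 100% = medium plus DMSO without virus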). Conditions: HEK293 RL24 IRF3 luciferase reporter, at 10 µM, stronger effect = higher value. In general terms: Reporter assays use an easily measured gene product as a stand-in for the process of interest.

Assay [12] in a line: TLR3 IRF3 reporter activation blockers – cell-based, poly I:C stimulus, luciferase, 10K MLSCN set, primary screen (AID 602277;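 active = inhibition of the reporter signal at or above 50%; inactive = inhibition below 50%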). The note with it: HEK293-TLR3 RL24 IRF3 luciferase reporter, at 10 µM, stronger effect = higher value.
[13] abbreviates: measured here: cell density z-score.
Setting [14] is: measured here: nuclear c-Myc green intensity z-score.
The mark [15] stands for this setting: measured here: nuclear pErk red intensity z-score, stronger effect = higher value.

The structures appear in SMILES notation. Activity calls are given as the source filed them.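 The calls were made as follows, unless noted: active = fluorescence slope after compound addition differing from the mean of all screened samples at 99.7% confidence, in either direction; inactive = the rest.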

Voltage-gated potassium channel subunit beta-2 (Rattus norvegicus), sequence (P62483 whole entry, looked up): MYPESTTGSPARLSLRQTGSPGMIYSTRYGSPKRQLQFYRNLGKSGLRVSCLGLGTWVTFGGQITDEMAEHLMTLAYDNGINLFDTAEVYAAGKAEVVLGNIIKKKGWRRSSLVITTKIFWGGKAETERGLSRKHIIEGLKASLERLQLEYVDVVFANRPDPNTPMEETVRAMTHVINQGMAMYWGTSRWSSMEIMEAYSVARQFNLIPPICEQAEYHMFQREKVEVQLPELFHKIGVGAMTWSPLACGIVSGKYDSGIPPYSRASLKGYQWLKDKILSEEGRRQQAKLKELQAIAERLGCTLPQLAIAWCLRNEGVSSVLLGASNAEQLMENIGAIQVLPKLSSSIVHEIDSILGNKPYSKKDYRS
Dual specificity protein phosphatase 6 (Homo sapiens), sequence (Q16828 whole entry, looked up): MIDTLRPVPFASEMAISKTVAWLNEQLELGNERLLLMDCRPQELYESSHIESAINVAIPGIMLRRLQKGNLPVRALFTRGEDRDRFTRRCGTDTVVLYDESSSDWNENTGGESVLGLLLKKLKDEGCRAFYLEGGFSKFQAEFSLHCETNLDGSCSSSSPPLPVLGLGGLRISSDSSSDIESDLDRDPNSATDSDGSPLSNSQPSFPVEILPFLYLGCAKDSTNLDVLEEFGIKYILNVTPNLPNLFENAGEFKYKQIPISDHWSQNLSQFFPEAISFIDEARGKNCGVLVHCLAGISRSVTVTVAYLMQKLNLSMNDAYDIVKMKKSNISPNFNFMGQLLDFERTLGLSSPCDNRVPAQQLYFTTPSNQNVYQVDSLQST
Alpha-2C adrenergic receptor (Homo sapiens), sequence (P18825 whole entry, looked up): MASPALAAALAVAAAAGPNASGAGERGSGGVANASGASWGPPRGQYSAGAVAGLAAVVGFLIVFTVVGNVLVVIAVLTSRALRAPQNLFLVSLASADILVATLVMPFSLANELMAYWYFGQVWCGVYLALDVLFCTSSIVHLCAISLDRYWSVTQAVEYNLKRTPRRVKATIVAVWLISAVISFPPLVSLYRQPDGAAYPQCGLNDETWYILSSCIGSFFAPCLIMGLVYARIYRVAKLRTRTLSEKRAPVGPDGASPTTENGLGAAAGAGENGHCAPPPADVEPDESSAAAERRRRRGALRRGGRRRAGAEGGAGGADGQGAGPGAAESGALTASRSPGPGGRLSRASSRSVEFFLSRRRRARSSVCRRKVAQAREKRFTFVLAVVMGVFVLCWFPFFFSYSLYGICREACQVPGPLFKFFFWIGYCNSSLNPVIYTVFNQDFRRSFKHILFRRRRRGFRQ

With `Cn1c([N+](=O)[O-])cnc1COC(N)=O`, the cell count in assay [1] was found to be 663. Also, the inhibition was -2.1% (inactive) in assay [1]; -73.8% (inactive) in assay [3]; 1.48% (inactive) in assay [5]; 15.2% (inactive) in [10]; 16.7% (inactive) in [11]; 40.5% (inactive) in [12]. The inhibition of aggregation in assay [2] is 6.9% (inactive). Also, the figures for the nuclei count in assay [2] and in [3] were 97.8% and 138%, respectively. Also, the results for the z-score in assay [4] (setting [13]), in assay [4] (setting [14]) and in assay [4] (setting [15]) were 0.12, 0.491 and 1.01, respectively. In addition, the fluorescence slope in assay [6] was -0.492 (inactive). In addition, the NADPH fluorescence slope in [7] was -3.9e-05 (inactive). The slope in assay [8] was 0.00486 (inactive). Moreover, the call in [9] was inactive.

Turning to `COC(=O)CSc1nc(C)c(C(C)=O)cc1C#N`, the cell count in assay [1] was 505. Further, the inhibition in [1] was -8.8% (inactive); in assay [3], -16.5% (inactive); in assay [5], -8.95% (inactive); in [10] it was 13.8% (inactive); in [11], 3.96% (inactive); in assay [12], -12.7% (inactive). Also, the inhibition of aggregation in assay [2] was 5.5% (inactive). Moreover, the nuclei count in [2] is 86.1%; in assay [3] it was 136%. The z-score in [4] (setting [13]) is -0.468; in [4] (setting [14]), -1.01; in [4] (setting [15]), -0.0332. Also, the fluorescence slope in assay [6] was -0.376 (inactive). Also, the NADPH fluorescence slope in [7] was -3.7e-05 (inactive). Further, in [8], the slope is 0.00524 (inactive). Moreover, the result in [9] was inactive.

As to `CC(=O)OCC(=O)[C@@]12OC(C)(C)O[C@@H]1C[C@H]1[C@@H]3C[C@H](F)C4=CC(=O)C=C[C@]4(C)[C@@]3(F)[C@@H](O)C[C@@]12C`, in assay [1], the cell count came to 518. Besides, the inhibition was -0.9% (inactive) in assay [1]; -73.2% (inactive) in assay [3]; -2.46% (inactive) in assay [5]; -12.6% (inactive) in [10]; 5.9% (inactive) in assay [11]; 40.3% (inactive) in assay [12]. Besides, the inhibition of aggregation in assay [2] is 2% (inactive). Also, the nuclei count in assay [2] was 53.2%; in [3] it was 104%. Also, the z-score is -0.49 in assay [4] (setting [13]), -0.238 in assay [4] (setting [14]) and -0.0296 in assay [4] (setting [15]). In addition, the fluorescence slope in assay [6] was -0.449 (inactive). The NADPH fluorescence slope in assay [7] was -7.8e-05 (inactive). Besides, the slope in assay [8] is 0.00478 (inactive). Besides, the result in assay [9] was inactive.

For the compound `O=C(O)Cc1cc(I)c(Oc2ccc(O)c(I)c2)c(I)c1`, the cell count in assay [1] was 625. Also, the inhibition in [1] was 3.9% (inactive); in assay [3], -92% (inactive); in assay [5], 8% (inactive); in assay [10], 22% (inactive); in assay [11] it was -15.1% (inactive); in [12] it was -273% (inactive). For the same compound, the inhibition of aggregation in assay [2] was 12.4% (inactive). Also, the nuclei count in assay [2] worked out at 103%; in assay [3], 123%. For the same compound, the z-score in assay [4] (setting [13]) is 0.485; in assay [4] (setting [14]) it was -0.133; in [4] (setting [15]), 0.686. Further, the fluorescence slope in assay [6] is -0.541 (inactive). Further, the NADPH fluorescence slope in [7] was -4.1e-05 (inactive). The slope in assay [8] was 0.00612 (inactive). Besides, in assay [9], the call was inactive.

On to `COc1ccc(C2/C(=C(/O)c3ccc(OC(C)C)cc3)C(=O)C(=O)N2CCCN2CCOCC2)cc1` (stereo not given), for which the cell count in assay [1] came to 466. Besides, the inhibition in assay [1] is 4.1% (inactive); in assay [3], -19.1% (inactive); in [5], -11.9% (inactive); in [10] it was -1.04% (inactive); in assay [11], 9.78% (inactive); in [12], 13.7% (inactive). Besides, the inhibition of aggregation in assay [2] was -2.7% (inactive). Also, the nuclei count in [2] worked out at 102%; in assay [3], 134%. Besides, the results for the z-score in assay [4] (setting [13]), in assay [4] (setting [14]) and in assay [4] (setting [15]) were -0.477, 0.263 and 0.227, respectively. Besides, in assay [6], the fluorescence slope is -0.319 (inactive). Further, the NADPH fluorescence slope in [7] was -2e-05 (inactive). In addition, the slope in assay [8] was 0.00508 (inactive). Moreover, in assay [9], the result was inactive.

`O=C(O)CCN(CCC(=O)O)c1nnc(SCc2ccccc2)s1`: the cell count in assay [1] was 428. Also, the inhibition is 4% (inactive) in assay [1]; -187% (inactive) in assay [3]; -3.98% (inactive) in [5]; -1.99% (inactive) in assay [10]; 18.7% (inactive) in [11]; 25.8% (inactive) in [12]. For the same compound, the inhibition of aggregation in [2] is -9.5% (inactive). Further, the values for the nuclei count in assay [2] and in assay [3] were 108% and 136%, respectively. Further, the z-score in [4] (setting [13]) is 0.906; in assay [4] (setting [14]) it was -0.398; in [4] (setting [15]), -0.408. In [6], the fluorescence slope was -0.393 (inactive). Further, in [7], the NADPH fluorescence slope is -6e-05 (inactive). Further, the slope in assay [8] is 0.0059 (inactive). Besides, the call in [9] was inactive.

With `C[C@@H]1C[C@H]2[C@@H]3C[C@H](F)C4=CC(=O)C=C[C@]4(C)[C@@]3(F)[C@@H](O)C[C@]2(C)[C@@]1(O)C(=O)CO`, in assay [1], the cell count amounted to 647. The inhibition in [1] was -3.8% (inactive); in assay [3], -111% (inactive); in [5], 9.37% (inactive); in assay [10], -6.12% (inactive); in assay [11], -11.6% (inactive); in [12] it was 33.6% (inactive). For the same compound, the inhibition of aggregation in assay [2] is -18.8% (inactive). Moreover, the nuclei count in [2] stood at 42.3%; in assay [3], 128%. The z-score in assay [4] (setting [13]) was -1.38; in [4] (setting [14]), 0.0959; in [4] (setting [15]), 0.878. Besides, the fluorescence slope in assay [6] is -0.535 (inactive). Also, the NADPH fluorescence slope in [7] is -3.8e-05 (inactive). For the same compound, the slope in assay [8] is 0.00526 (inactive). In addition, the outcome in assay [9] was inactive.

Take `CCCCCC#CCC#CCC#CCC#CCCCC(=O)O`: the cell count in assay [1] turned out to be 542. The inhibition in [1] is -10.5% (inactive); in assay [3], -39.3% (inactive); in assay [5] it was -0.493% (inactive); in assay [10], 2.88% (inactive); in assay [11], 11% (inactive); in assay [12], 33.2% (inactive). Also, in assay [2], the inhibition of aggregation was -23.3% (inactive). Also, the nuclei count is 92.5% in assay [2] and 127% in assay [3]. For the same compound, the z-score in assay [4] (setting [13]) was -0.772; in assay [4] (setting [14]), 0.757; in [4] (setting [15]), 0.0999. For the same compound, the fluorescence slope in assay [6] was -0.461 (inactive). In addition, the NADPH fluorescence slope in [7] is -0.000212 (active). Also, the slope in [8] was 0.00468 (inactive). Moreover, the outcome in assay [9] was inactive.

For the compound `Cn1ncc2c(Nc3ccccc3Br)ncnc21`, in assay [1], the cell count worked out at 339. For the same compound, the inhibition in assay [1] is -21% (inactive); in [3], -72.4% (inactive); in assay [5] it was 14% (inactive); in assay [10] it was 13.6% (inactive); in assay [11], 2.79% (inactive); in assay [12], -6.76% (inactive). Moreover, the inhibition of aggregation in [2] is 21.2% (inactive). Also, the nuclei count was 99.3% in assay [2] and 128% in assay [3]. The figures for the z-score in assay [4] (setting [13]), in assay [4] (setting [14]) and in [4] (setting [15]) were 0.246, -0.649 and -0.252, respectively. In assay [6], the fluorescence slope was -0.443 (inactive). Besides, the NADPH fluorescence slope in [7] is -2.6e-05 (inactive). For the same compound, in [8], the slope is 0.00658 (inactive). For the same compound, the call in assay [9] was inactive.

For the compound `O=C(CCCN1CC=C(n2c(=O)[nH]c3ccccc32)CC1)c1ccc(F)cc1`, the cell count in assay [1] stood at 658. Also, the inhibition in assay [1] was -2.1% (inactive); in assay [3], -156% (inactive); in [5], 19.2% (inactive); in assay [10] it was 5.84% (inactive); in assay [11], -12.2% (inactive); in assay [12], -37.3% (inactive). Also, in [2], the inhibition of aggregation is -8.1% (inactive). Also, the figures for the nuclei count in [2] and in assay [3] were 105% and 128%, respectively. Also, the figures for the z-score in assay [4] (setting [13]), in assay [4] (setting [14]) and in assay [4] (setting [15]) were -0.186, 0.167 and 0.602, respectively. The fluorescence slope in assay [6] is -0.516 (inactive). Moreover, in assay [7], the NADPH fluorescence slope was -7.4e-05 (inactive). Besides, the slope in [8] was 0.00484 (inactive). In [9], the result was inactive.
